From PubChem
Most compounds without a hit are left out; they make up all but 12% or so of the library.
G9a inh: G9a (human) methyltransferase inhibition | Q96KQ7 | G9a H3K9 monomethylation, AlphaScreen, 2 h | Potency, µM (series often up to 102 µM), inactives show at the highest dose activity, negative = inhibition, hits mostly inhibitors | 8.8% of 350,000 active; also: % is scaled to controls: 0 for no effect and ±100 for the full control effect; nearly all actives have a fitted effect of over 75% in size
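G9a (20 nM) preincubated 15 min RT with compounds, then 500 nM biotinylated H3K9 peptide and 20 uM SAM added; 2 h RT reaction. Monomethyl-H3K9 product detected by AlphaScreen with anti-H3K9me1 antibody, streptavidin donor and anti-rabbit IgG acceptor beads.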
HP1b binding inh: HP1-beta chromodomain-methylated histone interaction inhibition; P83916; AlphaScreen HP1-beta / biotin-H3K9me3 peptide binding; Potency, µM (titrated, usually from 114 µM), for the others: top-dose activity change, negative = inhibition, hits mostly inhibitors; 0.56% of 390,000 active; AID 540317; also: nearly all actives have a fitted effect of over 70% in size
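Compound inhibition of the preformed complex between 50 nM HP1-beta and 50 nM biotinylated H3K9me3 peptide was read by AlphaScreen. Buffer was PBS pH 7.4 with 0.01% Tween-20. Incubations ran 30 min at room temperature, with 10 ug/mL donor/acceptor beads.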
BAZ2B block: BAZ2B (human) inhibition; AID 504333; AlphaScreen BAZ2B-H3K14Ac peptide displacement; 4.4% of 360,000 active; Potency, µM (top dose mostly 114 µM), for the others: at the top dose activity change, negative = inhibition, hits mostly inhibitors; Q9UIF8; also: % is scaled to controls: 0 for no effect and ±100 for the full control effect; nearly all actives have a fitted effect of over 60% in size
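BAZ2B (50 nM) with biotin-H3(5-23)K14Ac peptide (50 nM) in PBS pH 7.4, 0.01% Tween-20, preformed 30 min, then compound 30 min at room temperature; top concentration 110uM. AlphaScreen streptavidin donor/nickel chelate acceptor beads (10 ug/mL final), 20 min dark, signal read.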
JMJD2A Tudor: inhibitors of human JMJD2A Tudor domain | Potency, µM (highest dose often 114 µM), inactives show top-dose activity change, negative = inhibition, hits mostly inhibitors | 4.4% of 390,000 active | O75164 | AlphaScreen JMJD2A-Tudor / H3K4me3 peptide binding; also: % is scaled to controls: 0 for no effect and ±100 for the full control effect; nearly all actives have a fitted effect of over 50% in size
Target sequence (O75164 whole entry, looked up, the tested form may be a part): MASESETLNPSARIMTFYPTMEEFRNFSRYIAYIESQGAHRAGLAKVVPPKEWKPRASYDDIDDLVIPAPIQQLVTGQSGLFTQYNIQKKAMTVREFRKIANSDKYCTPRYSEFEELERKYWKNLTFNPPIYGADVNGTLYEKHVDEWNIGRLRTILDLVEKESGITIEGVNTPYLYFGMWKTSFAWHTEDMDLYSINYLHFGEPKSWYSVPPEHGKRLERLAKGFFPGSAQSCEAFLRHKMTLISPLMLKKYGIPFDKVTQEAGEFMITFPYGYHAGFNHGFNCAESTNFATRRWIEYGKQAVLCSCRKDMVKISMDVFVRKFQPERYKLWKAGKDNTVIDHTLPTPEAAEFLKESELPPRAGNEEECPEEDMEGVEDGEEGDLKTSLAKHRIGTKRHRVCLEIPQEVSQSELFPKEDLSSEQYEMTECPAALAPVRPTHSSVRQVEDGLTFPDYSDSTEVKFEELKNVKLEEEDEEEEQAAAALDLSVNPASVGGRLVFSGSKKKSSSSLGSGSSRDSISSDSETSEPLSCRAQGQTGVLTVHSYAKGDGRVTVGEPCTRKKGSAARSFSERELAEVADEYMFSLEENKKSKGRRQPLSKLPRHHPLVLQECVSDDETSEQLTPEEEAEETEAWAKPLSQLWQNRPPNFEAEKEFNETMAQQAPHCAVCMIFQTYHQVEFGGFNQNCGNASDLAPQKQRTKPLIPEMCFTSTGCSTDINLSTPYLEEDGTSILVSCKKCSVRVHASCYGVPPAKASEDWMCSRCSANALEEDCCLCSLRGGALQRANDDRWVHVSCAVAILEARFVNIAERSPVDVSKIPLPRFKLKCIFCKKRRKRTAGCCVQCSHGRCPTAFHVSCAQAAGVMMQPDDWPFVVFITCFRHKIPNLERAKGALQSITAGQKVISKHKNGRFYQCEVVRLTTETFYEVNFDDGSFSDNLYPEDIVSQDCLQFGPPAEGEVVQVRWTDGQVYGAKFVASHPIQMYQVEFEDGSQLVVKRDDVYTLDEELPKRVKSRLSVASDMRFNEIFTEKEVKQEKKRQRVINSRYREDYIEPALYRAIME
TDP1 inh: blocks human tyrosyl-DNA phosphodiesterase 1; 0.28% of 350,000 active; Q9NUW8; recombinant TDP1, AlphaScreen DNA substrate cleavage; Potency, µM (titrated, usually from 130 µM), inactives show top-dose activity change, negative = inhibition, most hits filed as inhibitors; AID 485290; also: % is scaled to controls: 0 for no effect and ±100 for the full control effect; nearly all actives have a fitted effect of over 40% in size
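Here, a 5' biotin and 3' phosphotyrosine-FITC DNA oligonucleotide reports Tdp1 activity: intact substrate bridges AlphaScreen beads, while cleavage leaves a 3' phosphate and drops signal. All incubations at room temperature.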
Sfp PPTase inh: inhibitors of Bacillus subtilis Sfp phosphopantetheinyl transferase; Biochemical Sfp PPTase activity, qHTS; Potency, µM, for the others: largest response in the series, negative = inhibition, actives largely listed as inhibitors; 3.5% of 310,000 active; AID 1490;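 also: the enzyme is Sfp with the accession as filed and its product quenches rhodamine fluorescence; 0% = enzyme reaction without inhibitor and -100% = no enzyme wells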
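Buffer: 50 mM Hepes-Na pH 7.6, 10 mM MgCl2, 0.01% Nonidet P-40, 0.01% BSA. Enzyme 15 nM, pre-exposed to compound 15 min; substrates then added and fluorescence change tracked over 30 min.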
* = called active by the depositor; ? = inconclusive; / = no result shown; ! = repeats disagree; [ ] = remark or other dose. Calls follow the shape of the dose curve; as a rule, active = well fitted curve in the direction sought with a large enough effect; inconclusive = small, poorly fitted or top-dose-only effect, or another doubt; inactive = no such curve, though single readings can be large; an effect the other way counts as inactive or inconclusive. Potency is read from the fitted curve at half-maximal effect.

SMILES	G9a inh	HP1b binding inh	BAZ2B block	JMJD2A Tudor	TDP1 inh	Sfp PPTase inh
COC(=O)C1=C(C)N(Cc2ccccc2)C(=NCCc2cccnc2)N[C@H]1c1ccccc1	32µM*!	5%	56µM*	?	/	2%
O=C1CNC(=S)N1Cc1cccc(Cl)c1	37%[0.501 µM]	49%	1%	-6%	/	4%
CC(=O)c1ccc(NC(=O)Cn2c(=O)nc(-c3ccccc3)c3cc(Cl)ccc32)cc1	17%[59 µM]	19%	-16%	-9%	1%	/
O=c1c2cn(Cc3ccc(F)cc3)c3ccccc3c-2nn1Cc1ccc(F)cc1	32µM*	-11%	4%	-22%	/	-1%
O=C1C2C3C=CC(O3)C2C(=O)N1CC(O)c1ccccc1 (stereo unspecified)	?	68%	6%	2%	9%	-17%
CC1(C)SC2C(NC(=O)C3(N)CCCCC3)C(=O)N2C1C(=O)O (stereo unspecified)	/	28%[57 µM]	/	-9%	/	/
CCSC1=NC(=O)/C(=C2/C=Cc3ccccc3N2CC)S1	?	?	7.1µM*	28µM*	17%	?
COc1ccc(NC(=O)Nc2c(C)n(C)n(-c3ccccc3)c2=O)cc1OC	3%	14%	-13%	-8%	3%[56.1 µM]	11%
CCN(CC)c1ccc(N2C(=NC(=O)C3CCCO3)SC3CS(=O)(=O)CC32)cc1 (stereo unspecified)	8%	17%	1%	-18%	3%	6%
O=C(CN1C(=O)NC2(CCCC2)C1=O)Nc1cc(Cl)ccc1Oc1ccccc1	0%[59 µM]	21%	7%	-27%	1%	/
CC(C)CN(C(=O)c1cccc(F)c1)c1c(N)n(CC(C)C)c(=O)[nH]c1=O	22%	17%	11%	11%	0%	-1%
CCOC(=O)C1CCCN(C2CC(=O)N(c3cccc(C(F)(F)F)c3)C2=O)C1 (stereo unspecified)	?	46%	-31%	56µM*	2%	50µM*
COc1cccc(C(=O)NC(=S)NCc2ccco2)c1	?	13%	-35%	-13%[57.1 µM]	-5%	-16%
Cc1cc(N2CCOCC2)nc2ccc(NC(=S)NC(C)C)cc12	71µM*	27%	-11%	-1%	/	-15%
Cn1ccc2cc(S(=O)(=O)N3CCN(C(=O)Nc4ccc(F)cc4F)CC3)ccc21	7%[59 µM]	16%[57 µM]	-11%	-26%	2%	/
COCCSc1nnc(NC(=O)CSCc2ccccc2)s1	14µM*	38%	1%	-10%	6%	15%
CC(C)CCNC(=O)C1CCC(=O)N1CCc1ccccc1 (stereo unspecified)	21%	26%	-11%	-11%	/	7%
CCN(C(=O)C1CCN(S(=O)(=O)c2cc(Br)cc3c2N(C(C)=O)CC3)CC1)c1cccc(C)c1	-12%[59 µM]	9%	-19%	-19%	2%	/
O=C(COC(=O)CSc1ccccc1)NCCNC(=O)COC(=O)CSc1ccccc1	?	15%	7%	-15%	-10%[0.505 µM]	/
CN(C)c1ccc(/C=C2\SC(=S)N(Nc3ncc(C(F)(F)F)cc3Cl)C2=O)cc1	?	-5%	?	-33%	3%	50µM*
CCOC(=O)c1c(NC(=O)c2cc(-c3ccc(Cl)cc3)on2)sc(C)c1C	8.9µM*	7%	3%	-6%	4%	/
CCn1c(CCn2c3ccccc3c3ccccc32)n[nH]c1=S	22µM*	47%	?	-21%	3%	?
COc1ccc(C)cc1NS(=O)(=O)c1cn(C)c(=O)n(C)c1=O	?	26%	6%	-1%	2%	-13%
Cc1ccccc1CN1CCNC(=O)C1CC(=O)O (stereo unspecified)	14µM*	20%	-2%	-8%	6%	1%
CCOc1cc(/C=C\[N+](=O)[O-])ccc1OCC(=O)Nc1ccccc1C	?	41%	11%	-11%	-2%	2µM*
SMILES	G9a inh	HP1b binding inh	BAZ2B block	JMJD2A Tudor	TDP1 inh	Sfp PPTase inh
CCN(Cc1cccs1)C(=O)CN1C(=O)NC(c2ccccc2)(c2ccccc2)C1=O	7.9µM*	7%	-4%	-30%	1%	/
CSCC[C@H](NC(=O)OC(C)(C)C)c1nnc(SCC(N)=O)o1	-12%	22%	6%	-6%	6%	3%
COc1ccc(O[C@H]2C=C[C@@H](c3ccccc3)O[C@@H]2CO/N=C(\C)CCN2CCc3nc(-c4ccccc4)c(-c4ccccc4)cc3C2)cc1	32µM*	/	-38%	/	12%[21 µM]	-2%
Cc1cccc(C(=O)N2CCc3cc(CNC(=O)CCc4ccccc4)ccc32)c1	2%[59 µM]	14%	-10%	-20%	0%	/
COc1ccc(C(=O)n2nc(-c3ccco3)nc2NCc2cccs2)cc1	10µM*	-5%	-24%	-15%	2%	/
CC(C)Cn1cc(NC(=O)N2CCN(c3ccc(F)cc3)CC2)c2ccccc2c1=O	-10%[59 µM]	19%	7%[57.1 µM]	-11%	6%	/
O=C(Cc1ccc(Cl)c(Cl)c1)Nc1ccc(S(=O)(=O)Nc2ncccn2)cc1	?	33%	-12%	20µM*	11%	-5%
CS(=O)(=O)c1ccc(C(=O)OCC(=O)NC(=O)C2CCCCC2)cc1[N+](=O)[O-]	-30%	-17%	0%	-21%	9%	25µM*
CSc1cccc(NC(=S)NC(=O)c2cccnc2)c1	?	28%	-26%	-14%	/	13%
CCOC(=O)C1CCN(C2=NC(=O)/C(=C/c3ccc(O)cc3)S2)CC1	40µM*	-23%	-21%	-5%	/	?
CN1/C(=N\O)c2cccc3cccc1c23	32µM*	-13%	4%	17%	-2%	-24%
NC(Cc1c[nH]c2ccc(OCc3ccccc3)cc12)C(=O)O (stereo unspecified)	45µM*	5%	?	?	/	-11%
CC(C)OC(=O)CC(=O)CSc1nc2c(cc1C#N)CCC2	45µM*	55%	-17%	2%	5%	-21%
CC(=O)OC1CC(OC(C)=O)[C@]2(C)C(CC(=O)[C@]3(C)C2CC[C@@]2(C)C(C(=O)O)OC(=O)C4OC423)C1(C)C (stereo partly specified)	-36%[2.33 µM]	/	/	/	8%[56.1 µM]	-3%
Nc1cc(C(F)(F)F)ccc1S(=O)(=O)Nc1cccc2c1NCCC2	/	12%	/	?	4%	/
Cc1ccc(-c2nnc3ccccc3c2C(=O)Nc2ccc(F)cc2)cc1	1%[59 µM]	30%	-4%	-4%	0%	/
COc1ccc(N=c2scc(-c3ccc(S(=O)(=O)N4CCOCC4)cc3)n2CCCO)cc1	25µM*	/	50µM*	/	7%	6%
O=C(O)[C@H](CSCc1ccccc1)NS(=O)(=O)c1ccc(F)cc1	10µM*	5%	-5%	?	1%	-15%
O=c1c2c(-c3ccc(Cl)cc3)csc2ncn1/N=C/c1cccc([N+](=O)[O-])c1O	40µM*	-17%	50µM*	40µM*	-6%	-6%
CCc1cc(C(=O)N/N=C/c2ccc(O)cc2O)c2ccccc2n1	13%	35%	45µM*	79µM*	3%	23%
CC1=C(C)C(=O)N(c2ccccn2)C1=O	9%	28%	3%	-14%	8%	18%
COc1ccccc1NC(=O)Nc1nc(CC(=O)N2CCN(c3ccc(F)cc3)CC2)cs1	?	-13%	-32%	?	3%	/
Nc1ncc(-c2ccccc2)n1CC1CCCO1 (stereo unspecified)	29%[0.501 µM]	6%	20µM*	?	11%	?
